60 sequences from the OligoGym collection can be followed below.

Targets include PFKFB4; PGD; PGLYRP2; PGBD3; PIK3AP1; PHF8; PIK3R4; PHF23; PION; PKLR; PLA2G4A; PLA2G4F.
Common to all, as to assay: pooled miR-30 sensor sort-seq; sequence = guide strand
What all share (settings): shRNA
Further: reference of the scale not given here.

On to TTCACTGTGAGAGCAGGCCTGA, for which, in the test with PFKFB4, the sensor-assay potency score (higher = more potent) was -0.707.

For the sequence TAGGAATACACTTCTAATGATG, in the test with PGD, the sensor-assay potency score (higher = more potent) is -1.08.

Turning to TAGTCTCCAAGGATGACCCCAT, the sensor-assay potency score (higher = more potent) with PGLYRP2 is -0.15.

For the sequence TGACTTAAAGAAGTCGTCCAGT, the sensor-assay potency score (higher = more potent) with PGD is -0.436.

TCAAGTGACTCTTAGCAGCAGG: the sensor-assay potency score (higher = more potent) with PFKFB4 was -0.462.

In turn, TTTCCTTTCACATTGTAGGGTT came in with a sensor-assay potency score (higher = more potent) in the test with PFKFB4 of 0.667.

As to TTTCACACTTCACAAAGCCAAC, in the test with PFKFB4, the sensor-assay potency score (higher = more potent) was -1.28.

With TTGATATAGGACAGGTCCCTAT, the sensor-assay potency score (higher = more potent) with PFKFB4 is -1.32.

On to TTGAGCGTAAGAGATGATCTTG, for which the sensor-assay potency score (higher = more potent) with PGD amounted to 0.0723.

In the test with PGBD3, TTCATCAGGAGAGTCATCTTTA came in with a sensor-assay potency score (higher = more potent) of 0.38.

As to TAAAGCTACATCTGATTCCAGT, the sensor-assay potency score (higher = more potent) in the test with PGBD3 is -0.329.

In the test with PIK3AP1, TTCGATTAAGTCTTCATCCTTT had a sensor-assay potency score (higher = more potent) of 0.829.

For the sequence TTGCTTTCTGGAAAGAGCCTGT, in the test with PHF8, the sensor-assay potency score (higher = more potent) was -0.163.

As to TTCCAAACTAATGACATTGAGG, the sensor-assay potency score (higher = more potent) in the test with PHF8 is -0.716.

The sequence TTACAGTAGACATCAGCTGTAC registered a sensor-assay potency score (higher = more potent) with PIK3R4 of 0.0221.

For the sequence TTGCTATCTTGGTTCGCCGAGA, the sensor-assay potency score (higher = more potent) with PHF8 was -0.723.

Sequence TTCAATTTTATTTAGCACTTGT had a sensor-assay potency score (higher = more potent) in the test with PIK3R4 of 0.585.

For AACACTTGTAGCACTTGTCCAC, in the test with PHF8, the sensor-assay potency score (higher = more potent) is -0.0267.

Take TTGCCTTCTAAAAACTTGCGGA: in the test with PIK3AP1, the sensor-assay potency score (higher = more potent) was -0.361.

As for TAGCCGTTTAAGATTTTCCTGC, the sensor-assay potency score (higher = more potent) in the test with PIK3AP1 is -0.144.

TTATTTTCATATCTGAGCCAGC: the sensor-assay potency score (higher = more potent) with PIK3R4 was -0.787.

Regarding TTCAACACCAACACAACTGCCA, in the test with PHF8, the sensor-assay potency score (higher = more potent) amounted to 0.225.

On to TAACATGTGATCAGATCCCATG, for which, in the test with PHF23, the sensor-assay potency score (higher = more potent) is -0.921.

With TAATAGCTTACAACCATCTTTT, the sensor-assay potency score (higher = more potent) with PIK3R4 is -0.784.

On to TTACTTGTGCTACTTGCTGTGC, for which the sensor-assay potency score (higher = more potent) with PIK3AP1 is -0.439.

With TAAACTAGTCAAGTACATCTTA, the sensor-assay potency score (higher = more potent) with PIK3R4 is 0.418.

Consider TTTTGTAGCAGTCCTAACTGGC, for which, in the test with PIK3R4, the sensor-assay potency score (higher = more potent) is -0.0245.

In the case of TTTTATTTAGCACTTGTTCAGG, the sensor-assay potency score (higher = more potent) with PIK3R4 is -0.266.

Turning to TTGTCATCATATCTTCTTCTTC, the sensor-assay potency score (higher = more potent) with PIK3AP1 was -0.605.

Sequence TTGGATAAACTCTTCACCCTTT yielded a sensor-assay potency score (higher = more potent) with PHF8 of 0.593.

As to TTTGTCAGAACCAACATAGTGT, the sensor-assay potency score (higher = more potent) with PHF8 worked out at 0.088.

In turn, TAGCAAAGTAACAACTTTCTGC yielded a sensor-assay potency score (higher = more potent) with PIK3R4 of 0.5.

In turn, TTTAACTTCCGCTTCTTGCTCT registered a sensor-assay potency score (higher = more potent) with PHF23 of 0.601.

The sequence TCACACTCGATCATGAAGCGGG gave a sensor-assay potency score (higher = more potent) with PHF8 of 0.234.

As for TATAGTTCTGAAGCAGTCGCGT, the sensor-assay potency score (higher = more potent) with PION was -0.318.

For TAACTTCCGCTTCTTGCTCTTC, the sensor-assay potency score (higher = more potent) with PHF23 is -0.863.

Take TTCTTCAGTCCATACTTCGCAG: in the test with PIK3AP1, the sensor-assay potency score (higher = more potent) is -0.885.

Take TACTCGTCGATGAACTGCCGCA: in the test with PIK3AP1, the sensor-assay potency score (higher = more potent) is -0.193.

As for TTCCTTTAAAACACTGAGCAGA, the sensor-assay potency score (higher = more potent) with PIK3R4 was -0.752.

Regarding TATCTGAAAAATAACTCTCTAC, in the test with PIK3R4, the sensor-assay potency score (higher = more potent) is -0.529.

Turning to TTTGCTATCTTGGTTCGCCGAG, in the test with PHF8, the sensor-assay potency score (higher = more potent) is -0.492.

As for TTGTCTCGCACATACTGCCTAA, the sensor-assay potency score (higher = more potent) with PIK3R4 was -0.86.

TTCCTCTTTAATGTGACTCTTG: the sensor-assay potency score (higher = more potent) in the test with PIK3AP1 was -0.151.

In the case of TTCTGCTTGAACGATGACCTGT, in the test with PHF8, the sensor-assay potency score (higher = more potent) was determined as 0.147.

With AAGTCTAGGAACTCCTCGCTGT, the sensor-assay potency score (higher = more potent) in the test with PIK3AP1 was determined as 0.0251.

With TTTCACAAAATCACCAAGCTTC, in the test with PHF8, the sensor-assay potency score (higher = more potent) came out at 0.0269.

As to TTAAGGTCAACAGTCATGCTAT, the sensor-assay potency score (higher = more potent) with PIK3AP1 is -0.337.

For TTGAGCTGCATCTCGATGTTAA, in the test with PHF8, the sensor-assay potency score (higher = more potent) was -0.768.

TAGACTGAACTAAACTTGCAGC: in the test with PION, the sensor-assay potency score (higher = more potent) is -0.224.

As for TAGACGATGAGGATGTCGCATC, in the test with PIK3AP1, the sensor-assay potency score (higher = more potent) was -0.908.

As for TTTAATGTGACTCTTGAGCATG, the sensor-assay potency score (higher = more potent) with PIK3AP1 is -0.893.

As to ATGCTCTCCAGCATCTGTGTGG, the sensor-assay potency score (higher = more potent) in the test with PKLR was -1.11.

TTTAAAGACATAGCACTCCTTC: the sensor-assay potency score (higher = more potent) in the test with PLA2G4A is -0.0879.

In the case of TAGAGTGTGGAGATGCACCAGG, in the test with PLA2G4F, the sensor-assay potency score (higher = more potent) is -0.214.

Turning to TATCTTTTAACTTTCTGTGGTG, the sensor-assay potency score (higher = more potent) in the test with PLA2G4A is -0.296.

For TTTGATAGTCACTTCCAGCATC, the sensor-assay potency score (higher = more potent) with PLA2G4A was -0.254.

With TGATTCATCATCACTGTCCGAG, the sensor-assay potency score (higher = more potent) with PLA2G4A was 0.0963.

TTGTCTGAAAGTCTTCTCCTGA yielded a sensor-assay potency score (higher = more potent) with PLA2G4A of 0.182.

With TCGCTTGTCTCTGCCCTCGTTG, the sensor-assay potency score (higher = more potent) with PKLR was -1.2.

As to TAGTACTGTAGCCGCTCCGTGG, the sensor-assay potency score (higher = more potent) in the test with PLA2G4F is -1.01.
